Reference: PubChem BioAssay AID1672 (Johns Hopkins Ion Channel Center, 2009)
The whole screen tested about 310,000 compounds, of which about 2,600 (0.84%) were called active. The sample as a whole holds a higher share of actives than the screen did. Values without a mark were called inactive.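 The calls were made as follows: active = fluorescence ratio B-score at or below minus 3 SD of library scores, with starting-brightness B-score within 2 SD (cut at about -4.2 in these data); inactive = the rest.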

target: Inward rectifier potassium channel 2 (Mus musculus) (UniProt P35561); test: inhibitors of mouse Kir2.1 inward-rectifier potassium channel (AID 1672); settings: HEK293-Kir2.1, FluxOR thallium flux fluorescence; at 10 µM; stronger effect = lower value;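 also: channel flux triggered by added potassium and thallium sulfate stimulus; B-score of peak minus minimum fluorescence over baseline after thallium stimulus; more negative B-score means stronger Kir2.1 block with less thallium influx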
Sequence (P35561 whole entry, looked up): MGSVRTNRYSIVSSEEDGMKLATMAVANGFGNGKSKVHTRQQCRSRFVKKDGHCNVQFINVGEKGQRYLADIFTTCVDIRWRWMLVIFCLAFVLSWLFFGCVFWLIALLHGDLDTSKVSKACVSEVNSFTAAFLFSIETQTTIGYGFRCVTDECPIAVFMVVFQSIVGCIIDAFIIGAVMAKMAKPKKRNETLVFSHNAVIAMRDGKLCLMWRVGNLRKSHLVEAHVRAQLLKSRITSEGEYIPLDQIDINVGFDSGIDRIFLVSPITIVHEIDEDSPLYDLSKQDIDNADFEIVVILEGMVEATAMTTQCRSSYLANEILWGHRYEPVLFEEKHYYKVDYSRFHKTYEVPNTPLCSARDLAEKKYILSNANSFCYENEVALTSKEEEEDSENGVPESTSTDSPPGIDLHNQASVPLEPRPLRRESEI

In order of rising B-score:
1. Cc1cc(NC(=O)C(C)SCC(=O)Nc2ccccc2N2CCCCC2)no1 (configuration not stated)  -4.17
2. CCn1c(SCC(=O)c2ccc3ccccc3c2)nnc1-c1cccs1  -2.71
3. CCOc1ccc(C(=O)Nc2cc(Cl)ccc2-n2cncn2)cc1OC  -2.32
4. Cc1ccc(-n2c(Cc3cccs3)nnc2SCC(=O)OC(C)C)cc1  -2.12
5. Cc1ccc(-c2cc(=O)[nH]c(NCc3ccccc3)n2)cc1  -1.96
6. CCCCn1c(N)c(N(CC(C)C)C(=O)c2cccc(S(=O)(=O)N3CCN(C(C)=O)CC3)c2)c(=O)[nH]c1=O  -1.82
7. COc1ccccc1C(CNC(=O)c1cccc(NS(=O)(=O)c2ccc(Br)cc2)c1)N(C)C (configuration not stated)  -1.8
8. Cc1c(Cl)cccc1NC(=S)NCc1ccc2c(c1)OCO2  -1.74
9. Cc1ccn2c(=O)nc(SCC(=O)NCc3ccc4c(c3)OCO4)nc2c1  -1.61
10. O=S(=O)(ON(c1ccccc1)S(=O)(=O)c1ccccc1)c1ccccc1  -1.37
11. COc1cc(NC(=O)c2cccnc2SC)cc(OC)c1  -1.22
12. COc1ccccc1C(=O)NC(CCSC)C(=O)N1CCN(C/C=C/c2ccccc2)CC1 (configuration not stated)  -1.22
13. O=C(c1cc(-c2ccco2)nc2ccccc12)N(Cc1nnc(-c2ccc(Cl)cc2)o1)C1CC1  -1.19
14. COC(=O)c1ccc(NS(=O)(=O)c2cc3c4c(c2)C(C)C(=O)N4CCC3)cc1 (configuration not stated)  -0.99
15. COc1ccccc1C(=O)N1CC2(C)CC1CC(C)(C)C2 (configuration not stated)  -0.99
16. O=C(Nc1ccc(S(=O)(=O)N2CCCCC2)cc1)C1CCN(C(=O)c2ccc(F)cc2)CC1  -0.97
17. CCOc1ccc(C(C)=O)cc1COC(=O)CNC(=O)c1cccs1  -0.97
18. Cc1ccc(C(=O)C(C)OC(=O)Cc2n[nH]c(=O)c3ccccc23)cc1C (configuration not stated)  -0.94
19. COc1ccc(CCNC(=O)C(=O)NCC2CCCN2S(=O)(=O)c2cccs2)cc1OC (configuration not stated)  -0.91
20. COc1cc(/C=N/O)cc(Br)c1OCc1cccc(Cl)c1  -0.84
21. CSc1ccc(Cl)c(C(=O)OCC(=O)N2CC(C)OC(C)C2)c1 (configuration not stated)  -0.84
22. COc1ccccc1CN(C)C(=O)c1cc2ccccc2o1  -0.72
23. CCc1nnc(NS(=O)(=O)c2ccc(NC(=O)c3cccc(OC(F)(F)C(F)F)c3)cc2)s1  -0.69
24. O=C(/C=C/c1ccc2c(c1)OCO2)NCc1ccc(F)cc1  -0.53
25. COc1ccc(/C=N/NC(=O)c2cc(-c3cccc(C)c3)nc3ccccc23)cc1O  -0.5
26. Cc1cc(NC(=O)CCS(=O)(=O)c2ccc(F)cc2)no1  -0.47
27. Cc1nnc(SCC(=O)N2CCOCC2)[nH]c1=O  -0.42
28. CC(C)(C)C(=O)Cn1c(NCCO)nc2ccccc21  -0.4
29. CCOc1ccc(NS(=O)(=O)c2ccc(C(=O)NC3CCN(Cc4ccccc4)CC3)cc2)cc1  -0.37
30. Cc1ccc2nc(NC(=O)C3CSC4(C)CCC(=O)N34)sc2c1 (configuration not stated)  -0.28
31. COc1ccccc1CCC(=O)OCC(=O)N1CCN(S(=O)(=O)c2ccc(C)cc2C)CC1  -0.28
32. COc1ccc(NC(=O)CCC(=O)N2CCN(S(=O)(=O)c3ccc(C)cc3)CC2)c(OC)c1  -0.19
33. CCOc1ccc(S(=O)(=O)Nc2cccc(C(=O)NCC3(N4CCCCC4)CCCCC3)c2)cc1  -0.12
34. COc1cc(/C=N/Nc2ccc(C)cc2)cc(Br)c1O  -0.11
35. COC(=O)c1ccc(NC(=O)c2ccccc2NS(=O)(=O)c2ccccc2)cc1  -0.07
36. COc1cccc(CN(C)C(=O)CC23CC4CC(CC(C4)C2)C3)c1OC  0.01
37. Cc1sc2ncnc(N3CCC(C(=O)NNC(=O)c4ccc(F)cc4)CC3)c2c1C  0.05
38. C=CCn1c(=O)c2ccccc2n2c(SCC(=O)N3CCCc4ccccc43)nnc12  0.08
39. O=C(O)[C@@H]1CCCN1c1ncnc2sc3c(c12)CCC3  0.12
40. Cc1nn(C)cc1C(=O)c1ccccc1  0.22
41. CN(N)c1nc(N2CCCC2)nc(N2CCCC2)n1  0.28
42. CCC(C)NC(=O)c1ccc(N2CCC3(CC2)OCCO3)c([N+](=O)[O-])c1 (configuration not stated)  0.4
43. O=C(CCCN=C1NS(=O)(=O)c2ccccc21)OCC(=O)c1ccc(F)c(F)c1  0.45
44. CCNC(=S)Nc1cccc(Cl)c1C  0.45
45. COc1ccc(CN2CCN(Cc3ccc(OC)c(OC)c3OC)CC2)cc1  0.47
46. O=C(Nc1ccc(N2CCCCC2)cc1)c1cc(S(=O)(=O)N2CCOCC2)ccc1F  0.53
47. COc1ccc(C)cc1S(=O)(=O)Nc1cc2c3c(c1)CCC(=O)N3CCC2  0.54
48. C/C(=N\NC(=O)COc1ccc(C)cc1[N+](=O)[O-])c1ccc2c(c1)OCCO2  0.54
49. COc1cc(N)c(Cl)cc1C(=O)OCC(=O)c1ccc2c(c1)NC(=O)CO2  0.6
50. COc1ccc(N2CCN(C(=O)COC(=O)c3cccc(S(=O)(=O)Nc4ccccc4OC)c3)CC2)cc1  0.61
51. O=C(CN1C(=O)NC2(CCCC2)C1=O)OCCOc1ccc(F)cc1  0.63
52. CN1c2ccc([N+](=O)[O-])cc2C(C)(C)C12C=Cc1cc(C(=O)O)ccc1O2 (configuration not stated)  0.63
53. COc1ccc(C(=O)c2c3ccc([N+](=O)[O-])cc3[n+]([O-])n2CCCN)cc1  0.68
54. COc1cccc(CC2(CO)CCCN(CC3=Cc4cc(OC)ccc4OC3)C2)c1 (configuration not stated)  0.68
55. O=C(NC1C2CC3CC(C2)CC1C3)c1ccc(N2CCNCC2)c([N+](=O)[O-])c1 (configuration not stated)  0.7
56. O=C(CSc1nc2ccccc2c(=O)n1CCCO)N1CCc2ccccc21  0.73
57. COc1ccc(NC(=O)CN(C)C(=O)c2ccc(NC3CC3)c([N+](=O)[O-])c2)cc1  0.91
58. COc1ccc(NC(=O)c2cc(-c3ccc(C)cc3)on2)cc1  0.92
59. COc1cc(-c2nnc(NC(=O)C3=COCCO3)o2)cc(OC)c1OC  0.99
60. CN(Cc1nc2ccccc2s1)C(=O)c1ccc(F)cc1  1.03
61. COc1ccc(CNC(=O)C2CCCC2)cc1  1.06
62. COCOc1cc(O)c(C(=O)/C=C/c2ccc(OCOC)c(OCOC)c2)c(OCOC)c1  1.19
63. Cc1cccc(C(=O)NCC(=O)OCC(=O)N2CC3(C)CC2CC(C)(C)C3)c1 (configuration not stated)  1.23
64. O=C(NC1CCCCC1)c1ccc(-c2ccc(Cl)cc2)o1  1.25
65. CCn1c2ccccc2c2cc(NC(=O)COC(=O)c3ccccc3Br)ccc21  1.33
66. COc1ccc(C(=O)OCC(=O)c2ccc(Cl)s2)c(OC)c1OC  1.46
67. COc1ccc(Cn2nnc3c(=O)[nH]c(C4CCN(C(=O)c5ccccc5Cl)CC4)nc32)cc1  1.59
68. CCCCCCCCCCCCN1[C@@H](CC(C)=O)c2cc(F)cc(F)c2S1(=O)=O  1.64
69. CCOC(=O)c1c(NC(=O)CSc2nnc(C)c(=O)[nH]2)sc2c1CCC2  1.75
70. COc1ccccc1NC(=O)COC(=O)c1ccccc1SCC(=O)N1CCCC1  1.77
71. CCn1c2ccccc2c2cc(NC(=O)C/C(C)=N/NC(=O)c3ccccc3N)ccc21  1.9
72. Cc1ccc(S(=O)(=O)c2ccc(Oc3ccccc3)cc2)cc1  1.97
73. CC1CCN(c2ccc(-c3ccc(NC(=O)c4ccco4)cc3)nn2)CC1  2.11
74. COc1ccc(Nc2cc(Cl)ccc2C(=O)O)cn1  2.53

With `CC(NC(=O)c1ccc(N2CCNCC2)c([N+](=O)[O-])c1)C12CC3CC(CC(C3)C1)C2` (configuration not stated) the B-score was -8.06 (active).
With `COc1ccc(NC(=O)/C(Cl)=C(/Cl)S(=O)Cc2ccc(C)cc2)cn1` (configuration not stated) the B-score was -5.16 (active).
In the case of `COc1cc(NC(=O)c2ccccc2NS(=O)(=O)c2ccc(Cl)s2)cc(OC)c1`, the B-score is reported as -4.91 (active).
In the case of `CCn1c2ccccc2c2cc(NC(=O)CNC)ccc21`, the B-score is reported as -5.93 (active).
In the case of `COc1ccc(CN2CCC(c3nc4ccc(Cl)cc4[nH]3)CC2)cc1`, the B-score is reported as -7.29 (active).
With `COc1cc(/C=N/O)cc(Br)c1OS(=O)(=O)c1ccc(C)cc1` the B-score was -10.4 (active).
In the case of `COc1ccccc1CN(C)C(=O)C1(c2ccc(Cl)cc2)CC1`, the B-score is reported as -7.43 (active).
With `CC1=C/C(=N\OS(=O)(=O)c2ccccc2)C=CC1=O` the B-score was -8.49 (active).
For `C=CS(=O)c1sc(Cl)c(N2CCOCC2)c1[N+](=O)[O-]` (configuration not stated), the B-score was -4.54 (active).
In the case of `CCCCOC(=O)CNc1nnc(SCC(=O)OCC)[nH]c1=O`, the B-score is reported as -5.69 (active).
`OCCNc1nc2ccccc2n1-c1ncnc2sc3c(c12)CCC3` was tested, and the B-score was -8.97 (active).
`Cc1nnnn1/C(=C\c1ccccc1)C(=O)OCC(=O)N1CC2(C)CC1CC(C)(C)C2` (configuration not stated) was tested, and the B-score was -4.63 (active).
With `CCn1c(Cc2cccs2)nnc1SCC(=O)c1ccc(C)cc1` the B-score was -4.88 (active).
`COc1c(C=O)c(CCN(C)C(=O)c2ccc(F)cc2)cc2c1OCO2` was tested, and the B-score was -4.35 (active).
In the case of `Cc1c(Cl)cccc1NC(=S)NCC(O)c1ccccc1` (configuration not stated), the B-score is reported as -4.47 (active).
`COc1ccc2c(c1)C=CC1(O2)N(CCO)c2ccccc2C1(C)C` (configuration not stated) was tested, and the B-score was -6.82 (active).
For `CC1CN(C(=O)COC(=O)c2cccc(NS(=O)(=O)c3ccccc3)c2)CC(C)O1` (configuration not stated), the B-score was -4.76 (active).
For `Cn1c(SCC(=O)N2CCCc3ccccc32)nc2ccccc2c1=O`, the B-score was -6.03 (active).
